Results: PubChem BioAssay
Active and inactive are the calls of the source.

The compounds below were run on wheat germ agglutinin (Triticum aestivum), Alexa647-labelled (assay: Alexa647-WGA lectin binding to printed small molecules – biochemical, small-molecule microarray, 635/667 nm fluorescence, artefact control for SMM control-protein annotation, profiling panel (AID 1140;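 further: score merges 667 nm feature emission with signal to noise over triplicate slides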)). Settings: WGA-A647 binding, 635 nm fluorescence, higher = more signal.

Composite z-score, 0.0283:
CCN1C(=O)[C@H]2[C@H]3[C@H](O)[C@H](O)CC(=NOC(C)CN4CCCCc5nc(C)c(C)cc54)[C@@H]3CC[C@H]2C1=O (some centres undefined)

Composite z-score, 0.353:
CC(=O)OC[C@H]1O[C@H](C#CCCCc2ccccc2)C=C[C@@H]1OC(C)=O

Composite z-score, -0.116:
COC(=O)CC=C[C@@H](C)[C@@H](C=NO[C@H](C)c1cn([C@@H]2COC[C@H]2O)nn1)OC

Composite z-score, 0.43:
CC(C)(C)OC(=O)CC[C@]1(C(N)=O)COC(c2ccc(OCCCO)cc2)=N1

Composite z-score, -0.0716:
CC(=O)OC[C@H]1O[C@@H](ON=C[C@@H](C)[C@H](OCc2ccccc2)C(C)C)[C@H](OC(C)=O)[C@@H](OC(C)=O)[C@@H]1OC(C)=O

Composite z-score, 0.432:
CCOc1ccc(N2C(=O)/C(=C/C=C/c3ccccc3OC)S(=O)(=O)C2c2cccc([N+](=O)[O-])c2)cc1 (centres undefined)

Composite z-score, 1.04:
COC(=O)[C@@H]1N=C(c2ccc(OCCCO)cc2)O[C@@H]1c1ccccc1N=[N+]=[N-]

Composite z-score, 0.264:
CC(CCN1CCc2nc(-c3ccccc3)c(-c3ccccc3)cc2C1)=NOC(C)CN1CCCCc2nc(C)c(C)cc21 (centres undefined)

Each compound was assayed against Luciferin 4-monooxygenase (Photinus pyralis) (UniProt P08659) (assay: inhibition of purified Photinus pyralis luciferase – biochemical, luminescence, purified enzyme, 2006 set, primary screen (AID 1141;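 further: cell-free assay with purified firefly luciferase at 100 ng per well in PBS; test concentration not given here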)). Settings: purified firefly luciferase, SteadyGlo luminescence, 30 min; higher = more signal, called active from +8 up or from −8 down.
Sequence of Luciferin 4-monooxygenase (Photinus pyralis) (P08659 whole entry, looked up): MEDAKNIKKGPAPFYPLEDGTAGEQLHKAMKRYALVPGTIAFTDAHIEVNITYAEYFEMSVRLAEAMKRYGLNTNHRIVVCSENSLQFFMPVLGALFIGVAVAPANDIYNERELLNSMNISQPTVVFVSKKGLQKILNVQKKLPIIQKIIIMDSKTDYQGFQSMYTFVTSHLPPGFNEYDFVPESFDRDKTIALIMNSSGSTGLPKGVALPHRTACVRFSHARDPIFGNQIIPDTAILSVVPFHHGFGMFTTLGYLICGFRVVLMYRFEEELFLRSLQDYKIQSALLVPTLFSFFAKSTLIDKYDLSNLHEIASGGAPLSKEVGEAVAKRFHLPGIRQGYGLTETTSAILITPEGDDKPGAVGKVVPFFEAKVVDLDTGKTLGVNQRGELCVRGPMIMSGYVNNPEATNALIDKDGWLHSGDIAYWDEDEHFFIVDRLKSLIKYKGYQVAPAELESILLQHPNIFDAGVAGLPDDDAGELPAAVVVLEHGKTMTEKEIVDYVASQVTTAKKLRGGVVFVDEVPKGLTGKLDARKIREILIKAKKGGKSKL

z-score, inactive:
NCCCCCNC(=O)[C@@H]1C[C@@H]2C(=O)N3CCC[C@H]3C(=O)N2[C@@H]1c1cccc(OCCO)c1 -0.115
C=CC[C@]1(C(=O)NCc2ccccc2)N=C(c2ccc(OCCCO)cc2)O[C@H]1c1ccccc1 0.185
COCCOC(=O)N1C(=O)[C@@]2(c3cc(C#CCNC(N)=O)ccc31)[C@H](c1ccc(O)cc1)N1[C@H](c3ccccc3)[C@H](c3ccccc3)OC(=O)[C@H]1[C@@H]2C(=O)N1CCCCCCC1 0.629
O=C1[C@H]2[C@H]3[C@H](O)[C@H](O)CC(=NO[C@@H]4O[C@H](CO)[C@@H](O)[C@H](O)[C@H]4O)[C@@H]3CC[C@H]2C(=O)N1Cc1ccc2c(c1)OCO2 0.949
O=C1[C@H]2[C@H]3[C@H](O)[C@H](O)CC(=NOCc4ccccc4)[C@@H]3CC[C@H]2C(=O)N1C1CCCCC1 0.0264
O=C1[C@H]2[C@H]3[C@H](O)[C@H](O)CC(=NO[C@@H]4O[C@H](CO)[C@@H](O)[C@H](O)[C@H]4O)[C@H]3CC[C@H]2C(=O)N1Cc1ccc2c(c1)OCO2 0.654
O=C(NN=C1C[C@@H](O)[C@@H](O)[C@@H]2[C@@H]3C(=O)N(c4cccc(Oc5ccccc5)c4)C(=O)[C@@H]3CC[C@H]12)OCc1ccccc1 1.26
CC(C)CON=C1C[C@@H](O)[C@@H](O)[C@@H]2[C@@H]3C(=O)N([C@@H](C)c4ccccc4)C(=O)[C@@H]3CC[C@H]12 0.407
CC(=O)O[C@H]1C2=C(C(=O)[C@@H]3O[C@@H]31)[C@H]1C(C)O[C@@H]2[C@@]23C(=O)[C@@H]4O[C@@H]4[C@@H](O)C2=CO[C@H](C)[C@@H]13 (some centres undefined) 0.327
CC(C)(C)N1C(=O)[C@H]2[C@H]3[C@H](O)[C@H](O)CC(=NOCc4ccccc4)[C@@H]3CC[C@H]2C1=O -1
O=C1[C@H]2[C@H]3[C@H](O)[C@H](O)CC(=NOC[C@@H](O)COCc4ccco4)[C@H]3CC[C@H]2C(=O)N1c1cccc(Oc2ccccc2)c1 0.481
CC(C)=CCCC(C)=CCON=C1C[C@@H](O)[C@@H](O)[C@@H]2[C@@H]3C(=O)N(C[C@@H]4CCCO4)C(=O)[C@@H]3CC[C@@H]12 0.722
Cc1ccc(S(=O)(=O)N[C@@H]2COC(=O)[C@H](C)COC(=O)CC=C[C@H]2C)cc1 -0.181
CCc1cc2c(nc1CC)CCN(CCC(C)=NO[C@@H](C)c1cc(-c3c(C)cc(C)cc3C)no1)C2 -0.887
CC(=O)OC[C@H]1O[C@@H](ON=C(C)CCN2CCc3nc(-c4ccccc4)c(-c4ccccc4)cc3C2)[C@H](OC(C)=O)[C@@H](OC(C)=O)[C@@H]1OC(C)=O 0.93
Cc1ccc(S[C@]2(C(=O)NCC(F)(F)F)CC(=O)N(Cc3ccccc3Cl)[C@@H]2c2ccc(CO)cc2I)cc1 -0.289
CO[C@@H]1COC(=O)CC=C[C@@H](C)COC(=O)[C@H](COCc2ccccc2)NC(=O)CC=C[C@H]1C -0.336
O[C@@H](Cc1ccccc1)[C@H]1C2C=CCCC(c3ccccc3)=C2CN1Cc1cccc(Cl)c1 (some centres undefined) -2.22
CC(=O)OC[C@H]1O[C@H](CCON=C[C@@H](C)[C@H](OCc2ccccc2)C(C)C)C=C[C@@H]1OC(C)=O 1.26
CC1(C)OCC(C(O)C2=CCCCC2=O)CO1 (centres undefined) 0.114
CO[C@@H]1COC(=O)CC=C[C@@H](C)[C@@H]2C=C[C@H](O)[C@@H](COC(=O)[C@H](C)NC(=O)CC=C[C@H]1C)O2 1.02
CCCCCN1CC=CC23O[C@@H]4C=CCOC(=O)[C@@H]4[C@H]2C(=O)N(CCCCCCO)[C@@H]3C1=O (some centres undefined) 0.294
COCCCNC(=O)[C@@]1(C)c2ccccc2C(=O)N(Cc2ccc(OC(F)(F)F)cc2)[C@H]1c1ccc(CO)cc1 -0.159
CC(C)[C@@H](OCc1ccccc1)[C@H](C)C=NO[C@H](C)c1cn([C@H](CO)Cc2ccccc2)nn1 -1.62
c1ccc(C2NCCc3c2[nH]c2ccccc32)cc1 (centres undefined) 0.495
O=C1NC(=O)C2C1C=CC(C(O)Cc1ccccc1)N2Nc1ccccn1 (centres undefined) -0.523
CCOC(=O)[C@H](Cc1ccccc1)NC(=O)CCC1CC(OC(=O)NCCc2ccc(F)cc2)CC2(CCCC(COC(=O)NCC(c3ccccc3)c3ccccc3)O2)O1 (some centres undefined) 0.715
COCCOC(=O)N1C(=O)[C@@]2(c3cc(C#Cc4ccc(OC)cc4)ccc31)[C@H](C(=O)N1CCN(c3ncccn3)CC1)[C@H]1C(=O)O[C@H](c3ccccc3)[C@H](c3ccccc3)N1[C@@H]2c1ccc(OCCO)cc1 -0.411
CC(=O)OC[C@H]1O[C@@H](ON=C[C@@H](C)[C@H](OCc2ccccc2)C(C)C)[C@H](OC(C)=O)[C@@H](OC(C)=O)[C@@H]1OC(C)=O 0.0242
COC(=O)CC=C[C@@H](C)[C@@H](C=NO[C@H](C)c1cn([C@@H]2COC[C@H]2O)nn1)OC -0.287
CC(CCN1CCc2nc(-c3ccccc3)c(-c3ccccc3)cc2C1)=NOC(C)CN1CCCCc2nc(C)c(C)cc21 (centres undefined) -0.0959
CC(=O)OC[C@H]1O[C@H](C#CCCCc2ccccc2)C=C[C@@H]1OC(C)=O -1.65
CCOc1ccc(N2C(=O)/C(=C/C=C/c3ccccc3OC)S(=O)(=O)C2c2cccc([N+](=O)[O-])c2)cc1 (centres undefined) -0.889
CCN1C(=O)[C@H]2[C@H]3[C@H](O)[C@H](O)CC(=NOC(C)CN4CCCCc5nc(C)c(C)cc54)[C@@H]3CC[C@H]2C1=O (some centres undefined) 0.161
CC(C)(C)OC(=O)CC[C@]1(C(N)=O)COC(c2ccc(OCCCO)cc2)=N1 -0.0436

z-score, active:
COC(=O)[C@@H]1N=C(c2ccc(OCCCO)cc2)O[C@@H]1c1ccccc1N=[N+]=[N-] -17.9
